log2 fold change data for 33 targets are collected here from the supplement of paper PMC10849652.

Of roughly 7,900 targets only a part is listed; those with a hit were picked by preference. About 0.6% of all pairs of compound and target were hits. A number with no mark means an inactive call.

UniProt Q13530, sequence (Q13530 whole entry, looked up): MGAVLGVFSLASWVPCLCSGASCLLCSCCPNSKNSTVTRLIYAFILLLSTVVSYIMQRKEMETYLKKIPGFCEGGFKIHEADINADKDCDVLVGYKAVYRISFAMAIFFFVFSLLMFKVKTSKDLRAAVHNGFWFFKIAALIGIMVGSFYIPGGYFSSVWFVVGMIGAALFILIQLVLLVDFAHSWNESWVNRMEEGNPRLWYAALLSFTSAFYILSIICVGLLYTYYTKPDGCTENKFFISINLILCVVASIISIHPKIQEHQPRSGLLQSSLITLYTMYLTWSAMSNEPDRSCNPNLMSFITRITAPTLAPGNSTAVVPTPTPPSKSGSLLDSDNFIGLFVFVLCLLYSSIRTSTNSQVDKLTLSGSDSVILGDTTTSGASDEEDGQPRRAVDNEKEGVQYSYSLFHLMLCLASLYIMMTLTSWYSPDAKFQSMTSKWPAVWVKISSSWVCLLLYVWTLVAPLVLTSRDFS
UniProt O75116, sequence (O75116 whole entry, looked up): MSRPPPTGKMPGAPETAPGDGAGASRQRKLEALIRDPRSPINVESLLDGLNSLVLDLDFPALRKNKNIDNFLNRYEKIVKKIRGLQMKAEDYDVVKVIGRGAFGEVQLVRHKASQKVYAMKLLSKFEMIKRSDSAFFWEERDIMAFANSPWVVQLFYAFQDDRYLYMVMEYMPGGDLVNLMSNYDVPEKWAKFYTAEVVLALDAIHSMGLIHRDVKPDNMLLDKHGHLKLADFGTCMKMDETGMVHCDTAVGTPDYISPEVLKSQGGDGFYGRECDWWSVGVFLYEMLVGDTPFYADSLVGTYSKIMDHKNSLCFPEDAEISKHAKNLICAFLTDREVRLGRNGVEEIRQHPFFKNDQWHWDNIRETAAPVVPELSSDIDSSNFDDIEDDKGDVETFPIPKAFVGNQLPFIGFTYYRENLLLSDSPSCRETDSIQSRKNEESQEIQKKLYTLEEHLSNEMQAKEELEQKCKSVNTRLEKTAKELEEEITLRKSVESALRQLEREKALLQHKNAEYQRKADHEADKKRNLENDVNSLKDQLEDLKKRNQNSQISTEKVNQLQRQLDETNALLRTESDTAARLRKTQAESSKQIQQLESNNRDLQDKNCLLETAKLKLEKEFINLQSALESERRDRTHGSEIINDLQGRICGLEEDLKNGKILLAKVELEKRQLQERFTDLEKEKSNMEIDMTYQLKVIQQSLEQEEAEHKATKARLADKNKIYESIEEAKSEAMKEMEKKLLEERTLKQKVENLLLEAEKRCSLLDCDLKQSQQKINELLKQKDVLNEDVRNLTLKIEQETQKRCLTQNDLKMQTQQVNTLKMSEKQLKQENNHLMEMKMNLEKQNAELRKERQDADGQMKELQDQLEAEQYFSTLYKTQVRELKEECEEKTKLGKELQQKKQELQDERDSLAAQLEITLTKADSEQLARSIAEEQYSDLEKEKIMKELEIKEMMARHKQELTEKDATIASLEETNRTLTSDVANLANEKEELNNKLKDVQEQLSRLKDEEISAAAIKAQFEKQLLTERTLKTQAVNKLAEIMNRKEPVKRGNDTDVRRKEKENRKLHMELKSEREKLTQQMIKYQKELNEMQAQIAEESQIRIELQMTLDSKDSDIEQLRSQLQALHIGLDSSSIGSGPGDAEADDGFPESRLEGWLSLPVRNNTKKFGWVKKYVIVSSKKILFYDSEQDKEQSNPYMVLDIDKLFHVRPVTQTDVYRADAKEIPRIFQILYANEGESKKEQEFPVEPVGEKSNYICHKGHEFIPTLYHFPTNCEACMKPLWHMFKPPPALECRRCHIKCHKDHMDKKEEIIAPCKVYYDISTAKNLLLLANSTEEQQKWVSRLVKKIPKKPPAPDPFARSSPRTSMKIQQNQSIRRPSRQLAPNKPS
UniProt Q01974, sequence (Q01974 whole entry, looked up): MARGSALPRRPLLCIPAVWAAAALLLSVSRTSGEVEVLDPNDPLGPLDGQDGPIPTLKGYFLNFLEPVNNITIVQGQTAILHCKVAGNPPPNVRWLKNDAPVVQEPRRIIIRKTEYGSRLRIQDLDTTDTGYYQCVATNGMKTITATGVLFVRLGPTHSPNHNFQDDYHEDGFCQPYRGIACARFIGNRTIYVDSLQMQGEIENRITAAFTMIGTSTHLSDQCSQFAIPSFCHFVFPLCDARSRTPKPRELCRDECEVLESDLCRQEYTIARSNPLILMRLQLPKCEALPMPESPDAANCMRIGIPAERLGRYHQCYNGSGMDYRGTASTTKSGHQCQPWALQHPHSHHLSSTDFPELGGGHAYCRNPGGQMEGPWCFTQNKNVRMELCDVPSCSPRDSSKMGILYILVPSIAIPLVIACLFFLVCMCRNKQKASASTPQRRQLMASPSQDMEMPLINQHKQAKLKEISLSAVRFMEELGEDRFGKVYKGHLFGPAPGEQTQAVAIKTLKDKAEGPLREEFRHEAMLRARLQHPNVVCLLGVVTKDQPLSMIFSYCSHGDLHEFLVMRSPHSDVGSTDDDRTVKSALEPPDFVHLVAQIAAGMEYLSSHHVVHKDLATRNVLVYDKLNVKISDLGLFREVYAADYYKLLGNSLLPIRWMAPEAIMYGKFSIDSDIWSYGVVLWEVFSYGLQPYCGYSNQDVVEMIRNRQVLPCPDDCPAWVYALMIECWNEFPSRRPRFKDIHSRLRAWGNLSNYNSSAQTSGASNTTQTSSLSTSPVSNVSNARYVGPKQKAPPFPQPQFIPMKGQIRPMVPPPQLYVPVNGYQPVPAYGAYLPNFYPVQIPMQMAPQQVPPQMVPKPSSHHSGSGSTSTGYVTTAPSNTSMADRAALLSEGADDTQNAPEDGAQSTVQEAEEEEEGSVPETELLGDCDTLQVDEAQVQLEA
UniProt O75792, sequence (O75792 whole entry, looked up): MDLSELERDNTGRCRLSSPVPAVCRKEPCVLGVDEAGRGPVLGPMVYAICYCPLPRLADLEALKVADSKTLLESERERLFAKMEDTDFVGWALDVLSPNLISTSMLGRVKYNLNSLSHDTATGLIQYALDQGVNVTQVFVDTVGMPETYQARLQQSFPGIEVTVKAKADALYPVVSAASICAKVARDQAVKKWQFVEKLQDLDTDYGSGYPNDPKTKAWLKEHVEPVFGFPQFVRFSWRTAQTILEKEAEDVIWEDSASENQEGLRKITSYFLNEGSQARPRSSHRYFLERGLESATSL
UniProt P63208, sequence (P63208 whole entry, looked up): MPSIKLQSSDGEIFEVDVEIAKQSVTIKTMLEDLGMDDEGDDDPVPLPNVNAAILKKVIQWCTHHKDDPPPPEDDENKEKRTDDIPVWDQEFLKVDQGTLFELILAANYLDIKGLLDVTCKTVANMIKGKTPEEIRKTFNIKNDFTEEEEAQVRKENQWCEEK
UniProt Q9NQG5, sequence (Q9NQG5 whole entry, looked up): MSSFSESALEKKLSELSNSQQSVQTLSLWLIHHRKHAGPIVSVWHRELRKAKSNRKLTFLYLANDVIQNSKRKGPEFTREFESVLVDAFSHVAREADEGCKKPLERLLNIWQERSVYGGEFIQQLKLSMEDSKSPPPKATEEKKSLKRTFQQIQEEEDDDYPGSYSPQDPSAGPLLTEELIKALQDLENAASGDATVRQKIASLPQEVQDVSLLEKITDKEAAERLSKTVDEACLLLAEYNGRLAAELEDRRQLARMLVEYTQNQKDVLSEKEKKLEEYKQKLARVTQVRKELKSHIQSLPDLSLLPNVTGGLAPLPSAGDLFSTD
UniProt Q8TBN0, sequence (Q8TBN0 whole entry, looked up): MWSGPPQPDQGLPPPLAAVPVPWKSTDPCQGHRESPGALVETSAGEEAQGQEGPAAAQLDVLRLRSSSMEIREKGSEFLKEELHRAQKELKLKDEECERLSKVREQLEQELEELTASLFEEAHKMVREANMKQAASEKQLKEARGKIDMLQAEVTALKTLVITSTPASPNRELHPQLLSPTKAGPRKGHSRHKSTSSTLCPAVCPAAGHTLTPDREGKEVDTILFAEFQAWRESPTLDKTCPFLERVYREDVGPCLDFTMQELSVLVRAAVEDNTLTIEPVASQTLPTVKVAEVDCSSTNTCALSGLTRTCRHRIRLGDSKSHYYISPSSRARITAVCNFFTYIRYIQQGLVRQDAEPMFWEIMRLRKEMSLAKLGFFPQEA
UniProt O43665, sequence (O43665 whole entry, looked up): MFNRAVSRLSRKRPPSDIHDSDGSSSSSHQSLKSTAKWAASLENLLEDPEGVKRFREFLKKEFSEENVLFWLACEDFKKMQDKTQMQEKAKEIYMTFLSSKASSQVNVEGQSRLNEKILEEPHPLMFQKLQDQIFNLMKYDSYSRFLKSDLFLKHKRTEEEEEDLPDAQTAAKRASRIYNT
UniProt Q86VR2, sequence (Q86VR2 whole entry, looked up): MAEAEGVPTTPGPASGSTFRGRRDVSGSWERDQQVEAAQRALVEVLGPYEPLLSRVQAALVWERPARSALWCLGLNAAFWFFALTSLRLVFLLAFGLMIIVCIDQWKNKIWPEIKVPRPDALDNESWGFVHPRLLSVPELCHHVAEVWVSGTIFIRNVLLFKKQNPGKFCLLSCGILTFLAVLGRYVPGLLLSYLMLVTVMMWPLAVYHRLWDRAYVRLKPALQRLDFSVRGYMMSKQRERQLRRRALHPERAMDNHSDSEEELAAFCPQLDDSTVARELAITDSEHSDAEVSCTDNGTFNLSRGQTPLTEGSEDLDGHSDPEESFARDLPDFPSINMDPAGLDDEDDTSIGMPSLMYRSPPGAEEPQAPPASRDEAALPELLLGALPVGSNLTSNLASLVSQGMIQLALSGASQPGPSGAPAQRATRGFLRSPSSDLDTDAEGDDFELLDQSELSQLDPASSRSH
UniProt Q99719, sequence (Q99719 whole entry, looked up): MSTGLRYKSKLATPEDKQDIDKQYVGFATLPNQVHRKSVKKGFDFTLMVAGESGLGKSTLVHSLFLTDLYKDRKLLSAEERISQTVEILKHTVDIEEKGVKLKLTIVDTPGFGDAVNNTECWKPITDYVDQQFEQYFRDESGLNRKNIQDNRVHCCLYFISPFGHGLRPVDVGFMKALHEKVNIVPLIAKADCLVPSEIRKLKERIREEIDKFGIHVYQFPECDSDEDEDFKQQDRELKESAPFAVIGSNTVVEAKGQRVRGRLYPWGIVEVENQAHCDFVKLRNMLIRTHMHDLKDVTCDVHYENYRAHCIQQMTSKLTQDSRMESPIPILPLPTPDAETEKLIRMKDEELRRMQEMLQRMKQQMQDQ

Compound in the first assay: CS(=O)(=O)c1ccc(-c2cnc(N)c(C(=O)Nc3ccccc3)n2)cc1
Description: log2 fold change, soluble protein after heating vs DMSO (PISA); higher = thermal stabilisation; K562 cells, 10 uM, 30 min; active = over 0.2 and 3.5 SD of the protein, either way, in both replicates (recomputed). The gist of the method:
(§1)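 Thermal stability values are relative to control samples and come from duplicates. They are expressed as log2 fold changes. For measurement, K562 cells (2×10^6 cells/mL) received 10 μM compound for 30 min, and aliquots were heated for 3 min over 48°C-58°C, pooled, and extracted at 4°C in PBS with 0.5% NP-40. Soluble protein, the supernatant after 21,000xg for 90 min, was quantified by TMTpro 16plex LC-MS/MS with equalised channel sums.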
Take SIDT2 isoform 2 (UniProt Q8NBJ9): the log2 fold change was 0.132.

As to ROR2 (UniProt Q01974), the log2 fold change was 0.028.

For the target RAP1GDS1 isoform 5 (UniProt P52306), the log2 fold change was 0.061.

SKP1 (UniProt P63208): the log2 fold change is -0.052.

Turning to REL (UniProt Q04864), the log2 fold change is 0.079.

Take SERINC3 (UniProt Q13530): the log2 fold change is 0.15.

Regarding RPS9 (UniProt P46781), the log2 fold change is -0.075.

Turning to RB1CC1 (UniProt Q8TDY2), the log2 fold change is 0.062.

Consider SAFB2 (UniProt Q14151), for which the log2 fold change is -0.079.

Consider RAB3IL1 (UniProt Q8TBN0), for which the log2 fold change is 0.009.

As for RPS6KA1 isoform 2 (UniProt Q15418), the log2 fold change is 0.

RPRD1B (UniProt Q9NQG5): the log2 fold change was -0.104.

On to RPS3 (UniProt P23396), for which the log2 fold change is -0.07.

For SEC24A (UniProt O95486), the log2 fold change was 0.002.

Turning to SCCPDH (UniProt Q8NBX0), the log2 fold change was 0.074.

RPS27A (UniProt P62979): the log2 fold change is 0.05.

For ROCK2 (UniProt O75116), the log2 fold change is 0.033.

For the target SACM1L (UniProt Q9NTJ5), the log2 fold change was 0.026.

As to RPA1 (UniProt P27694), the log2 fold change is -0.028.

As for RNASEH2A (UniProt O75792), the log2 fold change is 0.106.

Take RGS10 (UniProt O43665): the log2 fold change is 0.014.

In the case of SDHAF2 (UniProt Q9NX18), the log2 fold change is -0.042.

Take SEPTIN5 (UniProt Q99719): the log2 fold change is 0.004.

With SAMD4B (UniProt Q5PRF9), the log2 fold change is -0.102.

On to SCD (UniProt O00767), for which the log2 fold change was 0.024.

With SEC23IP (UniProt Q9Y6Y8), the log2 fold change is 0.142.

On to SLC18B1 (UniProt Q6NT16), for which the log2 fold change was 0.027.

Consider SAAL1 (UniProt Q96ER3), for which the log2 fold change was 0.013.

For the target RBM26 isoform 3 (UniProt Q5T8P6), the log2 fold change is 0.066.

Turning to SENP6 (UniProt Q9GZR1), the log2 fold change is -0.016.

For the target RPS12 (UniProt P25398), the log2 fold change was -0.041.

As for RANBP2 (UniProt P49792), the log2 fold change was -0.016.

Regarding RETREG3 (UniProt Q86VR2), the log2 fold change is 0.016.

Compound in the next assay: C[C@@H](Oc1cc(-c2cnn(C3CCNCC3)c2)cnc1N)c1c(Cl)ccc(F)c1Cl [crizotinib]
The assay is described as above. The gist of the method:
as §1
For the target SIDT2 isoform 2 (UniProt Q8NBJ9), the log2 fold change is -0.026.

As to ROR2 (UniProt Q01974), the log2 fold change is 0.007.

In the case of RAP1GDS1 isoform 5 (UniProt P52306), the log2 fold change is -0.062.

SKP1 (UniProt P63208): the log2 fold change is 0.027.

Regarding REL (UniProt Q04864), the log2 fold change was -0.04.

As to SERINC3 (UniProt Q13530), the log2 fold change is -0.228.

For RPS9 (UniProt P46781), the log2 fold change was 0.02.

With RB1CC1 (UniProt Q8TDY2), the log2 fold change was 0.041.

SAFB2 (UniProt Q14151): the log2 fold change was -0.016.

With RAB3IL1 (UniProt Q8TBN0), the log2 fold change is 0.086.

In the case of RPS6KA1 isoform 2 (UniProt Q15418), the log2 fold change is -0.259.

On to RPRD1B (UniProt Q9NQG5), for which the log2 fold change is 0.072.

Take RPS3 (UniProt P23396): the log2 fold change is 0.025.

For SEC24A (UniProt O95486), the log2 fold change was -0.001.

With SCCPDH (UniProt Q8NBX0), the log2 fold change was 0.333.

Regarding RPS27A (UniProt P62979), the log2 fold change was 0.053.

For the target ROCK2 (UniProt O75116), the log2 fold change was -0.041.

Consider SACM1L (UniProt Q9NTJ5), for which the log2 fold change was 0.

With RPA1 (UniProt P27694), the log2 fold change was -0.019.

For RNASEH2A (UniProt O75792), the log2 fold change was -0.134.

Consider RGS10 (UniProt O43665), for which the log2 fold change is -0.045.

For the target SDHAF2 (UniProt Q9NX18), the log2 fold change was -0.183.

Regarding SEPTIN5 (UniProt Q99719), the log2 fold change was 0.017.

With SAMD4B (UniProt Q5PRF9), the log2 fold change is -0.527 (active).

For SCD (UniProt O00767), the log2 fold change is -0.2.

Consider SEC23IP (UniProt Q9Y6Y8), for which the log2 fold change is -0.238.

As for SLC18B1 (UniProt Q6NT16), the log2 fold change was -0.404 (active).

As for SAAL1 (UniProt Q96ER3), the log2 fold change was -0.129.

Regarding SENP6 (UniProt Q9GZR1), the log2 fold change was -0.015.

For RPS12 (UniProt P25398), the log2 fold change is 0.078.

RANBP2 (UniProt P49792): the log2 fold change is 0.009.

Take RETREG3 (UniProt Q86VR2): the log2 fold change was -0.076.

Compound in another assay: C[C@@H]1COCCN1C2=NC(=NC(=C2)C3(CC3)S(=O)(=O)C)C4=C5C=CNC5=CC=C4
The assay is described as above. The gist of the method: as §1
Take SIDT2 isoform 2 (UniProt Q8NBJ9): the log2 fold change was -0.017.

Consider ROR2 (UniProt Q01974), for which the log2 fold change was 0.081.

For RAP1GDS1 isoform 5 (UniProt P52306), the log2 fold change is 0.08.

Regarding SKP1 (UniProt P63208), the log2 fold change is -0.039.

On to REL (UniProt Q04864), for which the log2 fold change is 0.005.

For SERINC3 (UniProt Q13530), the log2 fold change was 0.017.

In the case of RPS9 (UniProt P46781), the log2 fold change is -0.401.

For the target RB1CC1 (UniProt Q8TDY2), the log2 fold change was -0.006.

As to SAFB2 (UniProt Q14151), the log2 fold change is -0.316.

Regarding RAB3IL1 (UniProt Q8TBN0), the log2 fold change was 0.071.

RPS6KA1 isoform 2 (UniProt Q15418): the log2 fold change was 0.138.

Regarding RPRD1B (UniProt Q9NQG5), the log2 fold change was 0.062.

On to RPS3 (UniProt P23396), for which the log2 fold change was -0.258.

As to SEC24A (UniProt O95486), the log2 fold change is 0.075.

As for SCCPDH (UniProt Q8NBX0), the log2 fold change is 0.058.

Consider RPS27A (UniProt P62979), for which the log2 fold change is -0.229.

As for ROCK2 (UniProt O75116), the log2 fold change was 0.026.

SACM1L (UniProt Q9NTJ5): the log2 fold change was 0.062.

Consider RPA1 (UniProt P27694), for which the log2 fold change was -0.199.

Take RNASEH2A (UniProt O75792): the log2 fold change was -0.045.

As to RGS10 (UniProt O43665), the log2 fold change was 0.012.

As to SDHAF2 (UniProt Q9NX18), the log2 fold change is 0.07.

Regarding SEPTIN5 (UniProt Q99719), the log2 fold change is 0.036.

Consider SAMD4B (UniProt Q5PRF9), for which the log2 fold change was -0.036.

For the target SCD (UniProt O00767), the log2 fold change is -0.06.

In the case of SEC23IP (UniProt Q9Y6Y8), the log2 fold change was 0.055.

Turning to SLC18B1 (UniProt Q6NT16), the log2 fold change is 0.06.

Turning to SAAL1 (UniProt Q96ER3), the log2 fold change is 0.047.

Regarding SENP6 (UniProt Q9GZR1), the log2 fold change is -0.134.

As for RPS12 (UniProt P25398), the log2 fold change was -0.098.

For RANBP2 (UniProt P49792), the log2 fold change was -0.011.

As for RETREG3 (UniProt Q86VR2), the log2 fold change was 0.081.
